# Results taken from PubChem BioAssay AID1211 (NMMLSC, 2008).
# Calls of active or inactive are those of the source. How the calls were made is not given here.
# Molecular target: Estrogen receptor (Homo sapiens) (UniProt P03372)
# Assay: displacement of fluorescent estrogen from ERalpha – cell-based, Cos7 ERalpha-GFP, flow cytometry, primary screen (AID 1211);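 further: 0% = DMSO vehicle wells and 100% = no E2-Alexa633 signal left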
# Conditions: fluorescent ligand competition, stronger effect = higher value
# Chain of Estrogen receptor (Homo sapiens) (P03372 whole entry, looked up): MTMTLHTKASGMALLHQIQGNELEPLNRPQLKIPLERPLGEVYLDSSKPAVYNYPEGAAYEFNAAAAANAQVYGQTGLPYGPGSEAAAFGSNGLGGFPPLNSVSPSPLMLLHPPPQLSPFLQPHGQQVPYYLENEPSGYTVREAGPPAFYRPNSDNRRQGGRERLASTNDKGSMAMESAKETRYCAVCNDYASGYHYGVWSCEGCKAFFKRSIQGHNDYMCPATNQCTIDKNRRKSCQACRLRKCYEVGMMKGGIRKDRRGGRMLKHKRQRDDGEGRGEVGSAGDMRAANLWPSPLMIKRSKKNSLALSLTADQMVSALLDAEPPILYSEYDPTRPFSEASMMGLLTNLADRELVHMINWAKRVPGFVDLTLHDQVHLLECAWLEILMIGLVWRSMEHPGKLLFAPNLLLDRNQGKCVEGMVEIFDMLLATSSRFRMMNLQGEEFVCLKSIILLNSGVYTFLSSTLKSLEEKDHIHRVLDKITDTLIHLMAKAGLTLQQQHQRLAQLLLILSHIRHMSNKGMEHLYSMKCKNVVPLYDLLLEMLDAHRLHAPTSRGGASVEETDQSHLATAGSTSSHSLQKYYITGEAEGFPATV
SMILES,inhibition of ligand binding (at 10 µM),"inhibition of ligand binding (binding inhibition, at 0.1 µM) [%]"
O=C(Cc1cccs1)Nc1ccc(S(=O)(=O)N2CCCCC2)cc1,32% (inactive),22
COc1ccc(C2Nc3ccccc3C(=O)N2c2ccc(F)cc2)cc1CSc1ccccn1 (stereo not drawn),10% (inactive),28
Cc1noc(C)c1S(=O)(=O)N(CC(=O)O)c1ccc2c(c1)OCO2,0% (inactive),3
COC(=O)c1[nH]c2ccc(C)cc2c1NC(=O)CN1CCCc2ccccc21,49% (inactive),9
CN(C)c1ccc(N=Cc2ccco2)cc1,37% (inactive),23
Cc1ccc2c(Cl)cc(Cl)c(OCC(=O)NCc3ccco3)c2n1,21% (inactive),18
COc1nnc(-c2ccc(C(=O)N3C[C@@H]4C[C@H](C3)c3cccc(=O)n3C4)cc2)c2ccccc12,1% (inactive),6
COc1ccccc1N1CCN(C(=O)c2cc3c(s2)CCC3)CC1,41% (inactive),55
COc1ccc(-n2c(SCC(=O)Nc3nccs3)nc3sc4c(c3c2=O)CCN(C)C4)cc1,30% (inactive),24
CCc1nc2sc3ccccc3c(=O)c2c(=O)n1Cc1ccco1,0% (inactive),23
COC(=O)c1ccc2c(=O)n(CCCCCC(=O)NCc3ccc4c(c3)OCO4)c(=O)[nH]c2c1,19% (inactive),18
COc1cc2cc(C(c3nnnn3C3CCCC3)N3CCc4ccccc43)c(=O)[nH]c2cc1OC (stereo not drawn),36% (inactive),56
N#CC1=C(N)OC2=C(CCC/C2=C/c2ccoc2)C1c1ccoc1 (stereo not drawn),56% (inactive),40
Oc1ccc(C2=Nn3c(nnc3-c3ccco3)SC2)cc1O,32% (inactive),27
